# Experimental data as given in PubChem BioAssay AID1240 (Sanford-Burnham Center for Chemical Genomics, 2008).
# Screen size: about 50,000 compounds; about 800 (1.6%) showed an effect of 50% or more. Shown is part of a subset that was picked to be rich in strong results.
# Molecular target: Bcl-2-like protein 10 (Homo sapiens) (UniProt Q9HD36)
# Assay: Phenotype converters, Bcl-B/TR3 peptide binding displacement, primary biochemical FP (AID 1240);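 also: 0% = Bcl-B with tracer peptide and DMSO and 100% = tracer peptide lacking Bcl-B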
# Settings: GST-Bcl-B / FITC-TR3 peptide fluorescence polarization; stronger effect = higher value; compound at 3.75 mg/L
# Sequence of Bcl-2-like protein 10 (Homo sapiens) (Q9HD36 whole entry, looked up): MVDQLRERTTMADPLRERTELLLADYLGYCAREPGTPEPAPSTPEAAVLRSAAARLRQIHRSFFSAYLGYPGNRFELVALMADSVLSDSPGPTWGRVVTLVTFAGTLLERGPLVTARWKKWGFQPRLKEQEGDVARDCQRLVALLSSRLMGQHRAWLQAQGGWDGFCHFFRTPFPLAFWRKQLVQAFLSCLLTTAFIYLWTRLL
row,Compound,displacement [%]
1,COc1ccc(Br)cc1C(=O)Nc1ccc(-c2nc3ccccc3o2)cc1,134
2,Cc1no[n+]([O-])c1COc1ccc(/C=C2\N=C(c3ccccc3)OC2=O)cc1,-9.9
3,Cc1cc(C)cc(CC2CC(=O)N(c3ccc(Br)cc3)C2=O)c1 (centres undefined),-8
4,CC1CCN(C(=O)CN(c2cccc([N+](=O)[O-])c2)S(=O)(=O)c2ccccc2)CC1,3.3
5,Cc1ccc(C(=O)Nc2ccc(-c3nc4ncccc4o3)cc2)cc1C,21.5
6,Cc1ccc(S(=O)(=O)Nc2cc(C(C(=O)OC(C)C)C(=O)C(F)(F)F)c(O)c3ccccc23)cc1 (centres undefined),-5.6
7,O=[N+]([O-])c1ccc(/C=N\Nc2nc(-c3ccccc3)c3cc(Cl)ccc3n2)o1,-5.3
8,CCOc1cc(C2/C(=C(\O)c3ccc(C)cc3)C(=O)C(=O)N2c2nncs2)ccc1O (centres undefined),8.3
9,COc1ccc(-n2nc3cc(C)c(NC(=O)c4ccco4)cc3n2)cc1,5.1
10,Cn1c(=O)c(N)c2c3c(cccc31)C(=O)c1ccccc1-2,154
11,Cc1cc(/C=C2\NC(=O)NC2=O)c(C)n1-c1ccc(N(C)C)cc1,3.4
12,CC(C)CN1C(=O)c2ccc(C(=O)Nc3ccc(Br)cc3C(=O)O)cc2C1=O,-12.5
13,CC(=O)NCCN=Cc1c(O)[nH]c2ccccc12,14
14,Cc1ccc(/C=C/C(=O)c2c3c(c(C)[nH]c2=O)CCCC3)cc1,49.3
15,COc1ccc(/C=C2/SC(=S)N(CCc3ccccc3)C2=O)cc1OC,105
16,O=C1NC(=O)N(c2ccc(Cl)cc2)C(=O)/C1=C/c1ccsc1,-24.1
17,CC1CCc2c(sc(NC(=O)/C=C/c3ccc4c(c3)OCO4)c2C(N)=O)C1 (centres undefined),144
18,CC(=O)Nc1ccccc1NC(=O)COc1ccccc1C,11.1
19,Cc1c(C(=O)Nc2ccc(Cl)cn2)oc2ccccc12,15.4
20,COc1ccc(-c2noc(-c3ccc(C)c([N+](=O)[O-])c3)n2)cc1,-0.4
21,COc1ccc(N=Cc2c(O)n(-c3ccccc3)c(=O)[nH]c2=O)cc1Cl,113
22,Cc1ccc(-c2[nH]n3c(=O)cc(-c4ccccc4)nc3c2C)cc1,15.2
23,C/C(=N\N=C1\NC(=O)C(CC(=O)NCc2ccccc2)S1)C(C)C (centres undefined),0.3
24,CCOP(=O)(OCC)C(OC(N)=O)c1ccc([N+](=O)[O-])cc1 (centres undefined),-9.1
25,Cc1[nH]c2ccccc2c1/C=C(/C#N)C(=O)Nc1cccc(Br)c1,-17.5
26,COC(=O)c1ccccc1-c1ccc(/C=C2/SC(=S)N(c3ccccc3)C2=O)o1,70
27,COc1cccc(OCCn2cc(C=C3C(=O)NC(=O)NC3=O)c3ccccc32)c1,15.2
28,O=C(Nc1ccc(Cl)cn1)c1ccc(-c2ccc([N+](=O)[O-])cc2)o1,13.9
29,COc1ccc(C(=O)Nc2cc3nn(-c4ccc(OC)cc4)nc3cc2C)cc1,2.2
